Experimental data as given in PubChem BioAssay.
Activity calls are given as the source filed them.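 Rule for the calls, unless noted: active = inhibition at or above 50% at 10 µM; inactive = inhibition below 50%.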

How the values were obtained:
[1] = inhibitors of TNFa-induced NFkB p65 translocation, primary screen, imaging, HUVEC, MLSMR starter and 10KST1 sets (AID 438;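 active = inhibition above 20% together with a positive visual image hit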;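 note: compound added about 3h40 before a 20 min TNFalpha stimulation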;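 for inhibition: signal is the nuclear over cytoplasmic p65 intensity ratio per well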); conditions: HUVEC TNFa-induced p65 nuclear translocation; cell count: measured here: nuclei count (cytotoxicity indicator), at 2.08 µM; inhibition: at 2 µM, stronger effect = higher value, 0% TNFa-plus-vehicle, 100% no-TNFa wells
[2] = reduction of polyQ htt aggregates in cells – imaging, exon1htt(103Q)mCFP cells, high-content imaging, primary screen (AID 483;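 active = visual image review flags a hit and inhibition of aggregation exceeds 20%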;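 note: compound exposure lasted 3 days before fixation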;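 for nuclei count: percent of the per-plate median nuclei count of sample wells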); conditions: exon1htt(103Q)mCFP cell line, aggregate imaging, at 2 µM; inhibition of aggregation: stronger effect = higher value; nuclei count: measured here: cell count, toxicity
[3] = endothelial E-selectin expression blockers – imaging, HUVEC, immunofluorescence, MLSMR starter and 10KST1 sets, primary screen (AID 487;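 active = visually confirmed hit in the image check and inhibition above 20%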;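 for inhibition: signal is fraction of cell area covered by stained E-selectin grains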;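 for nuclei count: 100% = median nuclei count of all wells on the same plate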); conditions: HUVEC TNFalpha-induced E-selectin immunofluorescence imaging, at 2 µM; inhibition: stronger effect = higher value; nuclei count: measured here: cell number, toxicity
[4] = target: Voltage-gated potassium channel subunit beta-2 (Rattus norvegicus) (UniProt P62483); test: inhibitors of rat Kvbeta2 reductase activity – biochemical, NADPH fluorescence, primary screen (AID 622;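 active = fluorescence slope higher than the sample average by over 3 SD, cut at about -0.22 in these data, passing the limit was not always enough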;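 note: slope of raw intensity against log time taken from 70 to 1610 s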); conditions: recombinant KvBeta, 4-cyanobenzaldehyde reduction, at 10 µM, stronger effect = higher value
[5] = target: Voltage-gated potassium channel subunit beta-2 (Rattus norvegicus) (UniProt P62483); test: enhancers of rat Kvbeta2 NADPH turnover – biochemical, NADPH fluorescence, primary screen (AID 623;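 active = NADPH fluorescence slope more negative than the mean of all samples by about 3 SD, 99.7% confidence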;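 note: fluorescence intensity change per second fitted from 20 to 320 s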); conditions: Recombinant KvBeta, NADPH fluorescence decrease slope, 10 min; at 10 µM; stronger effect = lower value
[6] = target: Alpha-2C adrenergic receptor (Homo sapiens) (UniProt P18825); test: compounds altering alpha2C-coupled GIRK flux – cell-based, HEK293 alpha2C/GIRK1/2, thallium flux, primary screen (AID 624;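 active = fluorescence slope after compound addition differing from the mean of all screened samples at 99.7% confidence, in either direction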;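 note: slope of fluorescence ratio to pre-addition baseline per second over 15 to 24 s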); conditions: thallium flux BTC fluorescence, at 10 µM, actives lie on both sides
[7] = blockers of RIG-like receptor reporter activation – cell-based, Sendai virus stimulus, luciferase, 10K MLSCN set, TLR/RLR signaling modifier project, primary screen (AID 602276); conditions: HEK293 RL24 IRF3 luciferase reporter, at 10 µM, stronger effect = higher value;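 note: firefly luciferase from ISG56 promoter only with Renilla not read in this screen; 0% = Sendai virus plus DMSO and 100% = medium plus DMSO without virus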
[8] = TLR3 IRF3 reporter activation blockers – cell-based, poly I:C stimulus, luciferase, 10K MLSCN set, primary screen (AID 602277;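 active = inhibition of the reporter signal at or above 50%; inactive = inhibition below 50%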); conditions: HEK293-TLR3 RL24 IRF3 luciferase reporter, at 10 µM, stronger effect = higher value

Chain of Voltage-gated potassium channel subunit beta-2 (Rattus norvegicus) (P62483 whole entry, looked up): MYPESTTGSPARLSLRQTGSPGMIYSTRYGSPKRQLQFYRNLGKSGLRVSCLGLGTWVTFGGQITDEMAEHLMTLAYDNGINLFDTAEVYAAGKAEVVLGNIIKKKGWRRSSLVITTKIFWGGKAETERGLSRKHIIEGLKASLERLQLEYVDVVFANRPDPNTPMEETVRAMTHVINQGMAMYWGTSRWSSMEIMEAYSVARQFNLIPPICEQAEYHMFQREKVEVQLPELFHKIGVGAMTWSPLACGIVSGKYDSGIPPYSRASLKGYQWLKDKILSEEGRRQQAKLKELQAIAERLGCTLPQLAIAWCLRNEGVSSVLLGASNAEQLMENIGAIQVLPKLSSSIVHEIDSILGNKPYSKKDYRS
Chain of Alpha-2C adrenergic receptor (Homo sapiens) (P18825 whole entry, looked up): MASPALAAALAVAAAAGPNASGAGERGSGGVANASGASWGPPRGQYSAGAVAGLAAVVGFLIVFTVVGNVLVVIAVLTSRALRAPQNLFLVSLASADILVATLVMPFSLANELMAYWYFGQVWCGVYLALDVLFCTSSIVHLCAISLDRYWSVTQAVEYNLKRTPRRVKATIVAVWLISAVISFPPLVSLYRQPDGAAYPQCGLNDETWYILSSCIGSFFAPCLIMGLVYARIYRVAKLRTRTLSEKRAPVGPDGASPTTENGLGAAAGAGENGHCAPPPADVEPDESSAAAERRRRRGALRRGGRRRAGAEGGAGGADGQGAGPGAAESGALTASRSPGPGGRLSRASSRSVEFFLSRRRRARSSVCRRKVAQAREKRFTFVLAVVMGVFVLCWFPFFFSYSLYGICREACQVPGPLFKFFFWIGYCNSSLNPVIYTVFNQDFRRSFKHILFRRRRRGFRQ

Structure (SMILES)	cell count [1]	inhibition [1]	inhibition of aggregation [2]	nuclei count [2]	inhibition [3]	nuclei count [3]	fluorescence slope [4]	NADPH fluorescence slope [5]	slope [6]	inhibition [7]	inhibition [8]
CCOc1ccccc1NC(=O)CN(C)S(=O)(=O)c1cccc2nsnc12	671	-16.4% (inactive)	-5.6% (inactive)	96.9%	-141% (inactive)	119%	-0.329 (inactive)	-4.9e-05 (inactive)	0.00417 (inactive)	15.8% (inactive)	15.6% (inactive)
Cc1noc(C)c1C(=O)Nc1ccc(Cl)cc1C(F)(F)F	327	-13.5% (inactive)	1.7% (inactive)	99.5%	-6% (inactive)	102%	-0.625 (inactive)	-1e-05 (inactive)	0.0031 (inactive)	17.2% (inactive)	18% (inactive)
COc1ccc(-c2nnc(SCC(=O)Nc3ccc(Cl)cc3)n2C)cc1	327	-5.5% (inactive)	-26.9% (inactive)	139%	-77.8% (inactive)	122%	-0.462 (inactive)	3.4e-05 (inactive)	0.00817 (inactive)	-16% (inactive)	-1.71% (inactive)
C=CCn1c2ccccc2c2nnc(SCC(=O)NC(C(=O)OC)C(C)C)nc21 (stereo not drawn)	787	-1.4% (inactive)	10.3% (inactive)	104%	-83.9% (inactive)	103%	-0.424 (inactive)	-0.000127 (inactive)	0.00508 (inactive)	14.6% (inactive)	27.7% (inactive)
CCN(CC)CCCN1C(=O)C(O)=C(C(C)=O)C1c1cccc(OC)c1 (stereo not drawn)	468	7.8% (inactive)	3.9% (inactive)	97.3%	-142% (inactive)	105%	-0.367 (inactive)	-4.4e-05 (inactive)	0.00698 (inactive)	11.2% (inactive)	13.5% (inactive)
C=CCSC1=C(C#N)C(c2ccccc2)CC(=O)N1 (stereo not drawn)	486	-1.6% (inactive)	1.6% (inactive)	101%	-112% (inactive)	104%	-0.527 (inactive)	8.1e-07 (inactive)	0.00534 (inactive)	6.68% (inactive)	8.17% (inactive)
COC(=O)CCn1nnc(-c2cccs2)n1	547	-6.8% (inactive)	7.6% (inactive)	110%	-34.8% (inactive)	96%	-0.598 (inactive)	-5.1e-05 (inactive)	0.00439 (inactive)	-2.1% (inactive)	-22% (inactive)
CCOC(=O)N1CCN(C(=O)CSc2nnc(-c3cc(OC)cc(OC)c3)o2)CC1	228	8.2% (inactive)	-10.3% (inactive)	67.5%	-54.1% (inactive)	99.6%	-0.398 (inactive)	-5.6e-05 (inactive)	0.00254 (inactive)	12.2% (inactive)	29.1% (inactive)
CC(=O)N(C(C)=O)c1ncc2c([nH]c3ccccc32)c1C#N	320	2.1% (inactive)	-79% (inactive)	2.8%	0.9% (inactive)	117%	-0.406 (inactive)	-2.2e-05 (inactive)	0.00457 (inactive)	11.7% (inactive)	15.6% (inactive)
CCOC(=O)c1cc2n(n1)C(C(F)(F)C(F)(F)F)CC(C)N2 (stereo not drawn)	650	-12.1% (inactive)	4.6% (inactive)	113%	-30.4% (inactive)	106%	-0.429 (inactive)	2.3e-05 (inactive)	0.00828 (inactive)	11.4% (inactive)	14.9% (inactive)
COc1ccc(OC)c(Nc2ncnc3c2cnn3-c2ccccc2)c1	334	-6.5% (inactive)	-6.7% (inactive)	111%	-26.3% (inactive)	113%	-0.4 (inactive)	-2.9e-05 (inactive)	0.00524 (inactive)	-14.3% (inactive)	-62.3% (inactive)
COc1cc(C(=O)OCC(=O)N(C)Cc2ccccc2)cc(OC)c1OC	405	5.1% (inactive)	-1.2% (inactive)	110%	-264% (inactive)	119%	-0.535 (inactive)	-0.00012 (inactive)	0.00533 (inactive)	15.1% (inactive)	20.6% (inactive)
CCCn1c(C)cc(C(=O)COc2ncnc3sccc23)c1C	312	2.9% (inactive)	11.2% (inactive)	65.8%	-66.8% (inactive)	115%	-0.556 (inactive)	2.3e-05 (inactive)	0.00512 (inactive)	-64% (inactive)	-108% (inactive)
CCCCNC(=O)c1nnn(-c2ccccc2)c1N	311	3.9% (inactive)	8% (inactive)	110%	-11.4% (inactive)	120%	-0.568 (inactive)	2.4e-05 (inactive)	0.00585 (inactive)	-55.7% (inactive)	-166% (inactive)
O=C(CN(CCc1ccccc1)C(=O)CNS(=O)(=O)c1ccccc1)NCC1CCCO1 (stereo not drawn)	322	11.7% (inactive)	-13.1% (inactive)	99.8%	-46.7% (inactive)	109%	-0.481 (inactive)	2e-05 (inactive)	0.0066 (inactive)	-8.2% (inactive)	13.9% (inactive)
CCOC(=O)C1(CC)NC(c2cccc(F)c2)C2C(=O)N(CC)C(=O)C21 (stereo not drawn)	567	-7.7% (inactive)	21.4% (inactive)	93.8%	-6.6% (inactive)	70.2%	-0.476 (inactive)	-0.00018 (inactive)	0.00451 (inactive)	12.4% (inactive)	16.3% (inactive)
CCOC(=O)N1CCC(NC(=O)Cn2ncc3c4ccccc4n(C)c3c2=O)CC1	557	-1% (inactive)	-0.9% (inactive)	98.6%	-47.7% (inactive)	105%	-0.28 (inactive)	-2.3e-05 (inactive)	0.00602 (inactive)	14.9% (inactive)	26% (inactive)
COc1ccc(NC(=O)CN2CCN(S(=O)(=O)c3ccc(Cl)cc3)CC2)cc1	333	1.1% (inactive)	17.3% (inactive)	123%	5% (inactive)	116%	-0.411 (inactive)	-2.8e-05 (inactive)	0.00382 (inactive)	11.8% (inactive)	17.3% (inactive)
O=C(CC1Oc2ccc(Cl)cc2NC1=O)NC1CCCCCC1 (stereo not drawn)	615	-4.3% (inactive)	19.5% (inactive)	51.7%	0.7% (inactive)	100%	-0.544 (inactive)	-3.7e-05 (inactive)	0.00511 (inactive)	8.85% (inactive)	6.03% (inactive)
N#C/C(=C(/O)CN1CCOCC1)c1nc2ccccc2s1	794	2.1% (inactive)	-5.9% (inactive)	104%	-126% (inactive)	129%	-0.452 (inactive)	4.4e-05 (inactive)	0.00349 (inactive)	-15.8% (inactive)	-1.7% (inactive)
COc1ccc(C)cc1NC(=O)COCC(=O)O	710	-28.6% (inactive)	4.1% (inactive)	100%	-22.9% (inactive)	102%	-0.605 (inactive)	-1.6e-05 (inactive)	0.00568 (inactive)	-0.927% (inactive)	9.35% (inactive)
CCNC(=O)C1CC(=O)N(Cc2ccc3c(c2)OCO3)C(=Nc2ccc(F)cc2)S1 (stereo not drawn)	705	-0.8% (inactive)	-38.8% (inactive)	109%	-83.7% (inactive)	98%	-0.471 (inactive)	-0.000221 (inactive)	0.00631 (inactive)	-2.28% (inactive)	16% (inactive)
CCN(CC)CCCNC(=O)c1nn(-c2ccc(OC)cc2OC)c(=O)c2ccccc12	352	5.3% (inactive)	-6.3% (inactive)	106%	-101% (inactive)	127%	-0.597 (inactive)	-3.1e-05 (inactive)	0.00476 (inactive)	-10.6% (inactive)	7.12% (inactive)
OC1(c2cccc(C(F)(F)F)c2)CCN(c2ccc(-c3ccccc3)nn2)CC1	853	4.3% (inactive)	-13.4% (inactive)	96.8%	-25.2% (inactive)	106%	-0.456 (inactive)	-4.5e-05 (inactive)	0.00688 (inactive)	-40.7% (inactive)	-99% (inactive)
CCCc1cc(C(=O)Nc2ccc(C(C)=O)cc2)no1	566	-4.4% (inactive)	1.1% (inactive)	128%	-58.4% (inactive)	110%	-0.559 (inactive)	1.4e-06 (inactive)	0.00619 (inactive)	15.4% (inactive)	-5.79% (inactive)
COC(=O)c1ccccc1NC(=O)C1CC=CCC1C(=O)O (stereo not drawn)	373	4.2% (inactive)	-0.6% (inactive)	96.6%	0.7% (inactive)	98.1%	-0.479 (inactive)	-3.3e-05 (inactive)	0.00613 (inactive)	16.2% (inactive)	22.4% (inactive)
COc1cc2c(N3CCOCC3)cc(O)c(CC(=O)Nc3ccccc3)c2cc1OC	217	2.5% (inactive)	0.7% (inactive)	107%	-63.7% (inactive)	101%	-0.344 (inactive)	-3.7e-06 (inactive)	0.00641 (inactive)	-3.63% (inactive)	7.05% (inactive)
CC(=O)c1c(C)[nH]c(C(=O)Nc2c(C)n(C)n(-c3ccccc3)c2=O)c1C	418	2% (inactive)	-7.3% (inactive)	112%	-137% (inactive)	111%	-0.493 (inactive)	-2.7e-05 (inactive)	0.00389 (inactive)	17.1% (inactive)	21.5% (inactive)
